Screens from PubChem.
The sample as a whole holds a higher share of hits than the screen did.
IL1B secr inh: inflammasome signaling inhibition, IL-1 beta readout; THP-1 LPS/ATP IL-1B secretion, AlphaLISA, 16 h; stronger effect = lower value; hit rate 4.7% among 360,000; AID 743279; activity change, % at 57.5 µM; in the data active means activity change below about -50%; inconclusive means mostly about -30% to -49%
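THP-1 cells pretreated 1 hr with compounds (up to 57.5 uM final), then stimulated with LPS (250 ng/mL final) plus ATP (1.25 mM final); secreted IL-1B measured by AlphaLISA after 16 hr, decreased signal indicating inhibition.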
TDP1 cell CPT: DT40-hTDP1 cell growth loss with CPT; chicken DT40 Tdp1-/-;hTDP1 cells + 20 nM CPT, ATP luminescence, 48 h; Potency, µM (series often up to 46.2 µM), for inactives: at the top dose activity change, negative = growth inhibition, most hits filed as inhibitors; hit rate 12% among 420,000; further: potency means the concentration at half of the fitted maximal effect; nearly all actives have a fitted effect of over 55% in size
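Chicken DT40 Tdp1-/- cells stably complemented with human TDP1 were seeded at 400 cells/well in medium containing 20 nM camptothecin, exposed to pin-transferred compounds, and grown at 37 °C for at least 48 hr. Viability was read as ATP luminescence.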
DT40 TDP1 no CPT: qHTS for Inhibitors of human tyrosyl-DNA phosphodiesterase 1 (TDP1): qHTS in cells in absence of CPT | DT40 Tdp1-/- hTDP1 cells, no CPT, ATP luminescence, 48 h | Potency, µM (doses to about 46.2 µM), for the others: at the top dose activity change, negative = growth inhibition, most hits filed as inhibitors | hit rate 15% among 420,000; further: potency means the concentration at half of the fitted maximal effect; nearly all actives have a fitted effect of over 55% in size
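Stably hTDP1-transfected Tdp1-null chicken DT40 cells were treated with library compounds minus camptothecin and grown for at least 48 hr at 37 °C, after which cellular ATP was quantified by luminescence.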
HT1080 IDH1KD tx: HT-1080 IDH1 knockdown cell toxicity (counter line) | HT-1080 IDH1 knockdown viability, ATP luminescence, 48 h | hit rate 2% among 360,000 | Potency, µM (highest dose often 46.1 µM), without a hit: at the top dose activity, negative = toxicity, hits mostly cytotoxic | AID 686971;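 further: potency means the concentration at half of the fitted maximal effect; 0% = DMSO wells and -100% = cell-free medium wells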
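IDH1KD HT-1080 cells, 750/well, RPMI + 5% FBS; compound pinned after 2 h settling; 48 h, 37 °C; CellTiter-Glo luminescence; % activity normalised to DMSO and no-cell wells; curves fitted, classed by r2 and efficacy.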
12-LOX inh: inhibitors of human 12S-lipoxygenase ALOX12; P18054; purified 12hLO, xylenol orange hydroperoxide absorbance; Potency, µM (series often up to 108 µM), inactives show at the top dose activity change, negative = inhibition, hits mostly inhibitors; hit rate 1.1% among 580,000; further: potency means the concentration at half of the fitted maximal effect
Target sequence (P18054 whole entry, looked up): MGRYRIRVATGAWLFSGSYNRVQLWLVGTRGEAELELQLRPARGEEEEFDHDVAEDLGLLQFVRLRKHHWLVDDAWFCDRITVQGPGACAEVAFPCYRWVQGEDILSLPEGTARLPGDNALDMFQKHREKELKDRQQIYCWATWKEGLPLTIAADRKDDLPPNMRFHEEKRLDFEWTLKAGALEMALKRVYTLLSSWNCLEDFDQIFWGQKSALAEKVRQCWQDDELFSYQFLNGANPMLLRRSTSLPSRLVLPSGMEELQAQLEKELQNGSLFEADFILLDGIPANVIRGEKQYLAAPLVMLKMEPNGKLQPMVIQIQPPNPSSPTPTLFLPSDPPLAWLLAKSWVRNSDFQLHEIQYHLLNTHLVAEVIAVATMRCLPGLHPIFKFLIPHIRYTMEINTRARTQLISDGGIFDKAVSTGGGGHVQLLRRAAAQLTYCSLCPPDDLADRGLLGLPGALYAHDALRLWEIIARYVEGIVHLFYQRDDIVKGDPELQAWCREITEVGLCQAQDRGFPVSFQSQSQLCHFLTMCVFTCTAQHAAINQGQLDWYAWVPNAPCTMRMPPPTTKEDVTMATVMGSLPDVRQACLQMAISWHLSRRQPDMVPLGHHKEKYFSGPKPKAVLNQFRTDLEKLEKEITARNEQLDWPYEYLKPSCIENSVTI
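Hydroperoxide product was detected by ferrous iron/xylenol orange as the 573 to 405 nm absorbance ratio. Arachidonic acid at 40 uM (final) was turned over for 30 min at room temperature by 150 nM human 12hLO, pH 7.0 Hepes buffer, after 15 min compound preincubation.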
HT1080-NT tox: kills 2HG-producing HT-1080-NT fibrosarcoma cells; Potency, µM (highest dose often 46.1 µM), without a hit: at the top dose activity, negative = less viability, actives largely listed as cytotoxic; HT-1080-NT fibrosarcoma viability, CellTiter-Glo ATP luminescence, 48 h; hit rate 1.6% among 360,000;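 further: NT is the 2HG producing partner of a matched IDH1 knockdown line; potency means the concentration at half of the fitted maximal effect; 0% = DMSO-treated cells and -100% = media-only wells without cells; nearly all actives have a fitted effect of over 55% in size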
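750 cells/well, RPMI + 5% FBS; 2 h settle, compound pin-transfer, 48 h at 37 degrees C. CellTiter-Glo 10 min RT, luminescence. Normalized to DMSO and media-only wells.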
Numbers without * were called inactive; [ ] = remark or other dose. Unless noted, the call rests on the fitted dose curve; in most records, active means well fitted curve in the direction sought with a large enough effect; inconclusive means small, poorly fitted or top-dose-only effect, or another doubt; inactive means no such curve, though single readings can be large; an effect the other way counts as inactive or inconclusive. Unless noted, on the % scale 0 is the no-effect control and ±100 the full control effect.

How did Cc1ccc(C)c(N2CN(CCC3=CCCCC3)CNC2=S)c1 do in these assays?
IL1B secr inh: inconclusive; TDP1 cell CPT: inconclusive; DT40 TDP1 no CPT: 21µM*; HT1080 IDH1KD tx: 4%; 12-LOX inh: inconclusive; HT1080-NT tox: 27%

What do the screens show for `CSc1nc(NCCOCCO)c2sc3nc(-c4ccco4)c4c(c3c2n1)CCC4`?
IL1B secr inh: -14; TDP1 cell CPT: 18µM*; DT40 TDP1 no CPT: 16µM*; HT1080 IDH1KD tx: -4%[9.24 µM]; 12-LOX inh: inconclusive; HT1080-NT tox: inconclusive

How did C[C@@H]1O[C@@H](OCCC(=O)O)[C@H](O)C[C@H]1O do in these assays?
IL1B secr inh: 8; TDP1 cell CPT: -13%; DT40 TDP1 no CPT: -12%; HT1080 IDH1KD tx: -6%; 12-LOX inh: 0%; HT1080-NT tox: -2%

Results for Cc1ccc(NC(=O)C2CCC(CNS(=O)(=O)c3cccs3)CC2)cc1C (stereo unspecified) ?
TDP1 cell CPT: 15µM*; DT40 TDP1 no CPT: 15µM*; 12-LOX inh: -20%

Results for CN(C)CCNC(=O)c1cccc2nc3cccc(F)c3nc12 ?
IL1B secr inh: -116*; TDP1 cell CPT: 0.082µM*; DT40 TDP1 no CPT: 0.26µM*; HT1080 IDH1KD tx: 7.3µM*; 12-LOX inh: -24%; HT1080-NT tox: inconclusive

How did O=C(NC1CCCCC1)c1ccc2ccccc2c1O do in these assays?
IL1B secr inh: -61*; TDP1 cell CPT: inconclusive; DT40 TDP1 no CPT: 15µM*; HT1080 IDH1KD tx: 0%; 12-LOX inh: -15%; HT1080-NT tox: -19%

What do the screens show for `O=C1CCC2(CCCO2)CCN1Cc1ccc(F)cc1` (stereo unspecified)?
12-LOX inh: 6%

How did CCCN1CCN(c2ncnc3sc(C(=O)Nc4ccc(C(C)C)cc4)c(C)c23)CC1 do in these assays?
TDP1 cell CPT: 21µM*; DT40 TDP1 no CPT: inconclusive; 12-LOX inh: inconclusive

What do the screens show for `Cc1ocnc1C(=O)N1CCN(C(=O)C2CCC2)[C@@H]2CS(=O)(=O)C[C@@H]21`?
12-LOX inh: 0%

What do the screens show for `COc1ccc2nc(N3C(=O)C(O)=C(C(=O)c4ccco4)C3c3ccc(C)o3)sc2c1` (stereo unspecified)?
IL1B secr inh: 52; TDP1 cell CPT: -17%; DT40 TDP1 no CPT: 18µM*; HT1080 IDH1KD tx: -28%; 12-LOX inh: inconclusive; HT1080-NT tox: -26%

How did O=C(COC(=O)/C=C/c1ccccc1)Nc1cc(C(F)(F)F)ccc1N1CCOCC1 do in these assays?
IL1B secr inh: 17; TDP1 cell CPT: -1%; DT40 TDP1 no CPT: 11%; HT1080 IDH1KD tx: -12%; 12-LOX inh: -15%; HT1080-NT tox: -19%

How did O=c1ccsc2ccccc12 do in these assays?
IL1B secr inh: 1; TDP1 cell CPT: 7%; DT40 TDP1 no CPT: 2%; HT1080 IDH1KD tx: -8%; 12-LOX inh: -6%; HT1080-NT tox: -13%

What do the screens show for `CSc1nc(-c2ccccc2)nc(C(C)C)n1`?
IL1B secr inh: 14; TDP1 cell CPT: inconclusive; DT40 TDP1 no CPT: inconclusive; HT1080 IDH1KD tx: -2%; 12-LOX inh: 12%; HT1080-NT tox: 5%

How did Cc1cn2nnc(C(=O)Nc3ccc(C)c(C)c3)c2c(=O)[nH]1 do in these assays?
12-LOX inh: 1%

Results for CCOc1ccc(CNS(=O)(=O)c2ccc3c(c2)CC(C)N3C(C)=O)cc1OC (stereo unspecified) ?
TDP1 cell CPT: 13µM*; DT40 TDP1 no CPT: 12µM*; 12-LOX inh: -1%

What do the screens show for `Cn1cc([N+](=O)[O-])c(C(=O)N(Cc2ccccc2)Cc2ccccc2)n1`?
IL1B secr inh: 10; TDP1 cell CPT: inconclusive; DT40 TDP1 no CPT: 26µM*; HT1080 IDH1KD tx: -10%; 12-LOX inh: 4%; HT1080-NT tox: 4%
